G9a inh: qHTS Assay for Inhibitors of Histone Lysine Methyltransferase G9a | G9a H3K9 monomethylation, AlphaScreen, 2 h | Potency, µM (doses to about 102 µM), for the others: top-dose activity, negative = inhibition, usual class: inhibitors | 350,000 tested, 8.8% active | AID 504332, 2011; further: on the % scale 0 is the no-effect control and ±100 the full control effect; nearly all actives have a fitted effect of over 75% in size
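Chemiluminescent proximity detection of H3K9 monomethylation, read after 10 min bead incubation in the dark. Reaction: 20 nM G9a, 500 nM biotin-H3K9 peptide, 20 uM SAM cofactor, 2 h, room temperature, following 15 min enzyme-compound preincubation.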
BAZ2B inh: qHTS Assay for Inhibitors of BAZ2B. AlphaScreen BAZ2B-H3K14Ac peptide displacement. Potency, µM (doses to about 114 µM), inactives show at the highest dose activity change, negative = inhibition, hits mostly inhibitors. 360,000 tested, 4.4% active. AID 504333, 2011; further: on the % scale 0 is the no-effect control and ±100 the full control effect; nearly all actives have a fitted effect of over 60% in size
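In this displacement format the biotinylated H3(5-23) peptide acetylated at Lys14 serves as ligand at 50 nM, with BAZ2B at 50 nM in PBS pH 7.4 containing 0.01% Tween-20. Donor and acceptor beads are 10 ug/mL final.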
JMJD2A Tudor: qHTS Assay for Inhibitors of JMJD2A-Tudor Domain | Lysine-specific demethylase 4A (Homo sapiens), O75164 | AID 504339, 2011 | AlphaScreen JMJD2A-Tudor / H3K4me3 peptide binding | Potency, µM (series often up to 114 µM), for the others: top-dose activity change, negative = inhibition, usual class: inhibitors | 390,000 tested, 4.4% active; further: on the % scale 0 is the no-effect control and ±100 the full control effect; nearly all actives have a fitted effect of over 50% in size
HP1b binding inh: HTS for Inhibitors of HP1-beta Chromodomain Interactions with Methylated Histone Tails; Chromobox protein homolog 1 (Homo sapiens), P83916; AlphaScreen HP1-beta / biotin-H3K9me3 peptide binding; Potency, µM (doses to about 114 µM), for inactives: at the highest dose activity change, negative = inhibition, usual class: inhibitors; 390,000 tested, 0.56% active; AID 540317, 2011; further: nearly all actives have a fitted effect of over 70% in size
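Compound inhibition of the preformed complex between 50 nM HP1-beta and 50 nM biotinylated H3K9me3 peptide was read by AlphaScreen. Buffer was PBS pH 7.4 with 0.01% Tween-20. Incubations ran 30 min at room temperature, with 10 ug/mL donor/acceptor beads.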
ALOX12 inh: Primary qHTS assay for inhibitors of human arachidonate 12S-lipoxygenase (ALOX12): Round 2; purified 12hLO, xylenol orange hydroperoxide absorbance; Potency, µM (doses to about 108 µM), inactives show top-dose activity change, negative = inhibition, hits mostly inhibitors; 580,000 tested, 1.1% active; AID 1671190, 2021; further: on the % scale 0 is the no-effect control and ±100 the full control effect
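Purified human 12hLO (150 nM final) in 25 mM Hepes, 0.01% Triton X-100, pH 7.0 was preincubated 15 min at room temperature with compound. Then 40 uM arachidonic acid was added, 30 min. Hydroperoxide was read by Fe-XO absorbance ratio 573/405 nm.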
Sfp inh: qHTS Assay for Inhibitors of Bacillus subtilis Sfp phosphopantetheinyl transferase (PPTase). 4'-phosphopantetheinyl transferase ffp (Bacillus subtilis), Q9F4F7. Biochemical Sfp PPTase activity, qHTS. Potency, µM, without a hit: largest response in the series, negative = inhibition, usual class: inhibitors. 310,000 tested, 3.5% active;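 further: the enzyme is Sfp with the accession as filed and its product quenches rhodamine fluorescence; 0% = enzyme reaction without inhibitor and -100% = no enzyme wells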
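Reaction rates are the 30-min fluorescence difference (ex 525, em 598 nm) in wells containing 15 nM Sfp, 5 uM rhodamine-CoA and 12.5 uM BHQ-2-YbbR at pH 7.6 with 10 mM MgCl2.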
Starred values were filed as active, the others as inactive; ? = inconclusive; . = no result shown; [ ] = dose if it differs, or a comment. Most compounds without a hit are left out; they make up all but 8.7% or so of the library. The call rests on the fitted dose curve; in most records, active means well fitted curve in the direction sought with a large enough effect; inconclusive means small, poorly fitted or top-dose-only effect, or another doubt; inactive means no such curve, though single readings can be large; an effect the other way counts as inactive or inconclusive. Potency means the concentration at half of the fitted maximal effect.

SMILES	G9a inh	BAZ2B inh	JMJD2A Tudor	HP1b binding inh	ALOX12 inh	Sfp inh
Cc1cccc(C(=O)Nc2ccc(C3(C(=O)NCCC(C)C)CCCCC3)cc2)c1	.	.	.	.	7.9µM*	.
CC1=NOC(=O)/C1=C\c1ccc(-c2ccc(Cl)cc2Cl)o1	8.9µM*	?	?	-17%	16µM*	45µM*
CCOC(=O)c1sc(N2C(=O)C(O)=C(C(=O)c3ccco3)C2c2cccc([N+](=O)[O-])c2)nc1C (stereo not drawn)	45µM*	?	?	-3%	45µM*	?
S=C(NCCN(C1CCCCC1)C1CCCC1)Nc1cccc(Cl)c1	?	-27%	-31%	-18%	?	5%
COC(=O)C(Cc1c[nH]c2ccccc12)NC(=O)C(=O)c1c[nH]c2ccccc12 (stereo not drawn)	32µM*	?	?	-16%	34%	19%
Cc1nc(-c2c3n(c(=O)n(CC(=O)NCc4ccccc4Cl)c2=O)CCCCC3)no1	.	.	.	.	34%	.
COc1ccc(C(CCN2CCOCC2)c2c(OC)cc(OC)c3c(C)cc(=O)oc23)cc1 (stereo not drawn)	4%[59 µM]	-13%	-16%	17%	?	10%
CCOc1ccc(-c2nnc(NC(=O)Cc3cc(OC)c(OC)c(OC)c3)o2)cc1	-9%[2.33 µM]	22µM*	28µM*	36%	46%	-6%
COc1cc(C(F)(F)F)c(C(=O)NCc2cccc(Cl)c2)cn1	79µM*	4%	10%	46%	0%	9%
Cc1cc(C)cc(NC(=O)N2c3ccccc3CC2c2noc(C3CCOCC3)n2)c1 (stereo not drawn)	.	.	.	.	45%	.
COc1ccc2cc(C(=O)N3CCN(c4ccccc4F)CC3)[nH]c2c1	-45%	-21%	-4%	44%	?	5%
COc1ccc(NC(=O)CSc2c(C)nn(-c3nnc(C)c(=O)[nH]3)c2C)cc1	13µM*	32µM*	40µM*	41%	302%	50µM*
CCCNC(=O)c1cccc(NC(=O)c2ccncc2)c1	.	.	.	.	14%	.
CCOc1ccc(C(=O)CC2(O)C(=O)Nc3ccccc32)cc1 (stereo not drawn)	.	.	.	.	-19%	.
Oc1cccc(Nc2ncnc3ccccc23)c1	-5%[12.7 µM]	2%	-4%	33%	11%	-2%
O=C(Cc1ccc(S(=O)(=O)N2CCOCC2)s1)N1CCN(S(=O)(=O)c2ccc(Cl)cc2)CC1	-16%[12.7 µM]	-17%	-14%	32%	6%	.
Clc1ccccc1Cc1noc(CN2CCSCC2)n1	19%[12.7 µM]	-6%	1%	26%	-8%	4%
CCOC(=O)c1cc(CC)sc1N1C(=O)CC(Sc2ncccc2C(=O)O)C1=O (stereo not drawn)	25µM*	-22%	-6%	54%	2%	-20%
Cc1nnc(SCC(=O)NCCc2ccco2)c2nn(-c3ccc(Cl)cc3)c(C)c12	.	.	.	.	32µM*	.
OCCc1ccc(O)cc1	-5%[59 µM]	-5%	-21%	13%	8%	.
O=C(Cn1cnc(S(=O)(=O)N2CCCC2)c1)Nc1cccc(-c2ccno2)c1	.	.	.	.	0%	.
Cc1cc(C(=O)c2cccs2)c(N)s1	40µM*	-55%	?	?	?	50µM*
CC(C)(CNC(=O)c1cc(-c2ccccc2F)on1)N1CCOCC1	.	.	.	.	-10%	.
COc1cc(CN2C[C@@H]3C(=O)N(CCc4ccccc4)C(=O)[C@@H]3C2)cc(OC)c1	.	.	.	.	21%	.
CC1CCN(C(=S)c2ccccc2O)CC1	?	-1%	?	?	?	28µM*
SMILES	G9a inh	BAZ2B inh	JMJD2A Tudor	HP1b binding inh	ALOX12 inh	Sfp inh
Cc1cc(C(=O)OCC(=O)NC2CCCCC2)c(C)o1	3%	?	-13%	21%	-12%	24%
COc1ccc(/C(O)=C/C(=O)C(=O)NNC(=O)c2ccccc2)cc1	15%	?	-19%	34%	33%	-1%
CCN1CCN(c2oc(COc3cccc(Cl)c3)nc2C#N)CC1	.	.	.	.	-58%	.
O=C(CN1C(=O)/C(=C/c2ccccc2)SC1=S)Nc1ncc(Cc2ccccc2)s1	50µM*	-34%	-26%	-20%	-12%	-6%
CN(CC(=O)Nc1ccc(F)cc1)C(=O)COC(=O)Cc1n[nH]c(=O)c2ccccc12	.	.	.	.	29%	.
COc1ccccc1CC(C#N)C(=O)Nc1cc(C)cc(C)c1 (stereo not drawn)	.	.	.	.	-12%	.
Cc1cc(N2C(=O)C=CC2=O)c([N+](=O)[O-])cc1C	1.3µM*	56µM*	6.3µM*	5.6µM*	.	-98%
C[C@H]1c2cccc(O)c2C(O)=C2C(=O)[C@]3(O)C(O)=C(C(N)=O)C(=O)C(N(C)C)[C@@H]3[C@@H](O)C21 (stereo partly drawn)	3.2µM*	.	.	.	.	.
COCCNC(=O)c1c[nH]n2c(=O)cc(C3CCN(C(=O)OC(C)(C)C)CC3)nc12	56µM*	-21%	-8%	25%	-2%	15%
O=C(Nc1nnc(-c2ccncc2)o1)C1CCCCC1	?	50µM*	20µM*	34%	-9%	-2%
CCn1ccnc1CN1CCCC(CO)(Cc2cccc(Cl)c2)C1 (stereo not drawn)	.	.	.	.	67%	.

Source: PubChem
